In PubChem BioAssay AID652048 (National Center for Advancing Translational Sciences (NCATS), 2013) one finds max activation data, which are given here for 86 compounds.

The structures appear in SMILES notation. “And” between values parts separate entries of the source, which are not always exact repeats. Identical values can stand only once. Screen size: about 410,000 compounds; about 2,400 (0.59%) were called active. Many of the other results were omitted from the sample, so actives are more common in it than they were. Unmarked numbers belong to inactive results. Cut-off read from the data, not from the text of the source: active = max activation above about 30%; inactive = the rest.

Sequence of D(3) dopamine receptor (Homo sapiens) (P35462 whole entry, looked up): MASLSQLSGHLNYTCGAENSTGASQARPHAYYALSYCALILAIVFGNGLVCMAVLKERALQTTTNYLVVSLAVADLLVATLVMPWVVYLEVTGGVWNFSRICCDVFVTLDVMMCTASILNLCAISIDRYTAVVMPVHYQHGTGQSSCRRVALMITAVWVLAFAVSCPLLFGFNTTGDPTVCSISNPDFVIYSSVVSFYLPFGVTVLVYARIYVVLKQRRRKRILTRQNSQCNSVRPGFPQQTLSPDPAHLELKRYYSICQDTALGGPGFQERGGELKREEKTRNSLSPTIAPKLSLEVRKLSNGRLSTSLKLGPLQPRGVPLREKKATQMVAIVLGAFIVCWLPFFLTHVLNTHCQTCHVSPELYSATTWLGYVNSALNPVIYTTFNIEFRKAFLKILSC

This experiment has as its target D(3) dopamine receptor (Homo sapiens) (UniProt P35462). The experiment can be described thus: qHTS of D3 Dopamine Receptor Agonist: qHTS. Note: 0% is about no effect. Particulars: D3R DiscoveRx beta-arrestin cells, luminescence, 90 min; hits give high values. The essentials:
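Agonist mode: compounds and dopamine controls were applied to plated cells for 90 min at 37 degrees C after an overnight attachment at 1500 cells/well. Luminescent read-out followed 30 - 60 minutes at room temperature with DiscoveRx detection reagent.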
On to `COCc1cccc(-c2csc(C(O)c3ccc(F)cc3)n2)c1` (stereo unspecified), for which the max activation was -13.4%.

Turning to `Cc1cccc(C)c1NC(=O)NC1=CCCN1C`, the max activation was 0.916%.

Turning to `CSc1ncnc2c1ncn2CCCNCc1ccco1`, the max activation is -2.72%.

In the case of `Cc1ccc(-c2nn3c(=O)cc(CN4CCN(C(=O)Nc5cccc(C(F)(F)F)c5)CC4)nc3s2)cc1`, the max activation is 5.13%.

`Cc1ccc(S(=O)(=O)c2nnn3c2nc(N2CCN(c4ccccc4F)CC2)c2cc(Cl)ccc23)cc1C`: the max activation was 4.43%.

Consider `O=C(COC(=O)c1cc(=O)[nH]c2ccccc12)Nc1nc(-c2cccc(Br)c2)cs1`, for which the max activation is 38.6% (active).

For `Cc1cc(C)cc(C(=O)N(CCc2ccccc2)C2=CC3CCC(C2)N3C)c1` (stereo unspecified), the max activation was -13.4%.

With `CC(=O)Nc1ccc(NC(=O)C2CCCN(S(=O)(=O)c3ccc4c(c3)CCCC(=O)N4)C2)cc1` (stereo unspecified), the max activation is 6.84%.

On to `COc1cc(C(=O)N2CCOCC2)cc(OC)c1OC`, for which the max activation is 4.3% and 9.01%.

For `COc1ccc(OC)c(CN2CCN(C(=O)CNC(=O)c3cc(C)cc(C)c3)CC2)c1`, the max activation is 48.9% (active).

For `C=CCc1ccc(OCC(O)CN2CCN(Cc3ccccc3)CC2)c(OC)c1` (stereo unspecified), the max activation is -9.27%.

Turning to `COc1ccc(NC(=O)CSc2nc3ncccc3[nH]2)c(OC)c1`, the max activation was -5.62%.

With `Cc1cccc(NC(=O)Cn2c(=O)n(CCC(C)C)c(=O)c3cccnc32)c1`, the max activation is -14.3%.

Take `Cc1ccc(C)c(N2CCN(C(=O)CCc3c(C)nc4c(c3C)c(=O)n(C)c(=O)n4C)CC2)c1`: the max activation was 1.37%.

On to `COc1ccc(/C=C/C(=O)c2cc(Br)ccc(=O)c2O)cc1`, for which the max activation is -1.59%.

In the case of `Cc1ccc(CNC(=O)c2cccc3c2C(=O)c2ccc(N4CCC(C)CC4)cc2S3(=O)=O)cc1`, the max activation is 54.8% (active).

With `CCOc1ccccc1NC(=O)CCn1cnnn1`, the max activation is 4.34%.

As to `CCOc1cccc(NC(=O)c2ccc(F)c(S(=O)(=O)N(CC)c3cccc(C)c3)c2)c1`, the max activation is 6.21%.

Turning to `CCCC(=O)Nc1ccc2oc(-c3ccc(O)c(Br)c3)nc2c1`, the max activation is 6.09%.

For `Cc1ccc(NC(=O)[C@H](Cc2ccccc2)NC(=O)CC[C@H]2O[C@@H](n3ccc(=O)[nH]c3=O)[C@H](O)[C@@H]2O)cc1C`, the max activation is 63.9% (active).

As to `COC(=O)c1ccccc1NC(=O)c1cnn(-c2ccc(F)cc2)c1-n1cccc1`, the max activation was -7.92%.

`NC(=O)c1ccsc1NC(=O)COC(=O)Cc1n[nH]c(=O)c2ccccc12`: the max activation was -0.194%.

`COc1ccc2cc(C3=CC(=O)C[C@H](c4ccc5c(c4)OCO5)C3)ccc2c1`: the max activation is 38.7% (active).

With `Cc1ccc(NS(=O)(=O)c2ccc3c(c2)CC(=O)N3)cc1Cl`, the max activation was -10.2%.

On to `COc1c(C)cc(C(=O)C2CCCN(S(=O)(=O)c3c(C)noc3C)C2)cc1C` (stereo unspecified), for which the max activation was 32.6% (active).

On to `CCCCC(NS(=O)(=O)c1ccc(C)cc1)C(=O)Oc1ccc2c3c(c(=O)oc2c1)CCC3` (stereo unspecified), for which the max activation is 51.9% (active).

As for `NNc1nnc(NN)c2ccccc12`, the max activation is -0.65%.

As to `CCCN(CCC)CCNC(=O)Cn1cnc2sc(C)c(S(=O)(=O)N3CCC(C)CC3)c2c1=O`, the max activation was -7.98%.

With `CC(C)(C)OC(=O)N1CCC(c2c(C(=O)NCCc3ccsc3)cnn2-c2ccc(F)cc2F)CC1`, the max activation was 6.51%.

For `Cc1ccc(C(=O)COC(=O)CCN2C(=O)C3C4CCC(C4)C3C2=O)cc1C` (stereo unspecified), the max activation was -16.9%.

Take `CCC1CN(S(=O)(=O)c2cc(-c3cc(C)no3)ccc2C)c2cc(C)ccc2O1` (stereo unspecified): the max activation was -8.75%.

`Cc1c(O)cc2c(c1C)O[C@](C)(CCC[C@H](C)CCC[C@H](C)CCCC(C)C)CC2`: the max activation is 13.3%.

For `CCN1CCN(C(=O)c2ccc(CN(c3ccc(C)c(C)c3)S(C)(=O)=O)cc2)CC1`, the max activation is -12.8%.

As for `Cc1ccccc1OCC(=O)Nc1c(C(=O)Nc2ccccc2F)oc2ccccc12`, the max activation was -10.6%.

`Cc1noc(C)c1C(=O)NCCc1ccc(S(N)(=O)=O)cc1`: the max activation is 4.23%.

In the case of `CC(C)(C)C1C/C(=C/c2ccco2)C(=O)/C(=C/c2ccco2)C1` (stereo unspecified), the max activation was -7.15%.

Regarding `Cc1ccc(-c2nn(-c3ccccc3)cc2/C=C/C(=O)Nc2cccc(S(N)(=O)=O)c2)cc1`, the max activation was 38.3% (active).

`COc1ccc(C)cc1Nc1nc2ccccc2c2nnc(C)n12`: the max activation is 8.25%.

As to `COc1ccc(CNC(=O)C(C)NCc2ccccc2Cl)cc1` (stereo unspecified), the max activation was -7.27%.

Turning to `O=C(CCSCc1ccccc1F)N1CCN(c2ccc(Cl)cc2)CC1`, the max activation is 57.2% (active).

With `Cc1nnc(NC(=O)CSc2nc3c([nH]c4ccccc43)c(=O)n2-c2cccc(Cl)c2)s1`, the max activation was 16.6%.

On to `CC(=O)O[C@H]1CC[C@@]2(C)C(=CC[C@@H]3[C@@H]2CC[C@]2(C)C(c4cccnc4)=CC[C@@H]32)C1`, for which the max activation is 6.91%.

Take `C[C@H](NC(=O)c1nc[nH]c1C(=O)NCC(=O)OC(C)(C)C)c1ccccc1`: the max activation was -13.3%.

Regarding `CCC1(C)CC(=O)NC1=O` (stereo unspecified), the max activation is -5.68%.

Take `CCCS(=O)(=O)c1ncc(Cl)c(C(=O)Nc2scc(-c3ccccc3)c2C(=O)OCC)n1`: the max activation is -8.93%.

As to `Cc1oc2c(C)c3oc(=O)c(CC(=O)N[C@@H](CC(C)C)C(=O)N[C@@H](Cc4ccccc4)C(=O)O)c(C)c3cc2c1C`, the max activation is 11.4%.

Take `FCOC(C(F)(F)F)C(F)(F)F`: the max activation is 9.08%.

Take `CCc1ccc(S(=O)(=O)Nc2cc3c(cc2N2CCCCC2)n(C)c(=O)c(=O)n3C)cc1`: the max activation is 33.6% (active).

For the compound `COc1ccc(C(=O)NC(=S)Nc2ccccc2N2CCN(S(C)(=O)=O)CC2)cc1OC`, the max activation is 34.6% (active).

Regarding `COc1ccccc1C(=O)N1CCNC(=O)C1CC(=O)Nc1ccc(Cl)cc1` (stereo unspecified), the max activation is 4.77%.

On to `COc1ccc2sc(-c3ccc(N(C)C)cc3)c(C#CCO)c2c1`, for which the max activation is 38.4% (active).

Take `CCOC(=O)c1c(NC(=O)c2cc(-c3ccc(Cl)cc3)on2)sc2c1CCCC2`: the max activation was -8.12%.

As for `O=P(O)(O)OC[C@H](O)CO`, the max activation was -12.8%.

For the compound `CCn1cc(C(=O)NCCc2ccccc2)c(=O)c2cc(S(=O)(=O)N3CCCCCC3)ccc21`, the max activation is -2.07%.

As to `Cc1cc(C)cc(NC(=O)c2cnc3sc(N4CCCC4)nn3c2=O)c1`, the max activation is 19.3%.

`CCCCOc1ccc(-c2ncc(C(=O)OCC)c(N)n2)cc1`: the max activation is 85% (active).

In the case of `CN(Cc1cccc2ncccc12)C(=O)CC1C(=O)NCCN1Cc1ccc(F)cc1` (stereo unspecified), the max activation is 32.9% (active).

Take `Cc1ccc(NC(=O)CN(C)C(=O)Cn2nnc(-c3ccccc3)n2)cc1`: the max activation was 5.42%.

On to `COc1cc(Cl)c(NC(=O)C(NS(=O)(=O)c2cccs2)C(C)C)c(OC)c1` (stereo unspecified), for which the max activation was 6.54%.

For the compound `Fc1ccc2[nH]c3c(N4CCN(Cc5ccc6c(c5)OCO6)CC4)ncnc3c2c1`, the max activation is 9.79%.

Turning to `C=O`, the max activation was 7.37%.

For `Cc1oc2ncnc(N3CCCCC3)c2c1C(=O)N1CCN(c2cccc(Cl)c2)CC1`, the max activation was -5.06%.

As for `Cn1c(=O)c(=O)n(C)c2cc(S(=O)(=O)CCC(=O)N3CCCCC3)ccc21`, the max activation is -3.93%.

As for `Cc1ccccc1C(=O)Nc1sc2c(c1C(=O)N1CCC(C)CC1)CCCC2`, the max activation was -2.21%.

For `CC(C)(C)OC(=O)N1CCN(C(=O)c2[nH]c(C(F)(F)F)nc2-c2ccccc2)CC1`, the max activation is -1.11%.

As to `CCN1CCN(C(=O)N[C@@H](C(=O)N[C@@H]2C(=O)N3[C@@H]2SC(C)(C)[C@H]3C(=O)O)c2ccccc2)C(=O)C1=O`, the max activation is -1.19%.

As for `COc1cccc(Nc2nc3ccccc3c3nncn23)c1`, the max activation was 10.1%.

As to `O=C(c1ccco1)n1nc(-c2ccc(Cl)cc2)nc1NCc1ccccc1`, the max activation was -9.35%.

In the case of `CC(C(=O)O)c1ccc(C2CCCCC2)c2ccccc12` (stereo unspecified), the max activation was 4%.

As for `CC(C)C1C2=C(CC(C)(C)CC2=O)ON1c1ccccc1` (stereo unspecified), the max activation was -2.83%.

As for `Cc1ccc(C(=O)OCC(=O)NC2CCCCCCC2)cc1C`, the max activation is 1.29%.

On to `COC(=O)c1c(NC(=O)c2cc(=O)c3c(C)cc(C)cc3o2)sc2c1CCCC2`, for which the max activation was 4.95%.

As to `COc1ccc(OC)c(-c2csc(-c3c(N)c(C(=O)c4ccccc4)n4ccccc34)n2)c1`, the max activation was -12%.

`Cc1c(-c2nsc(NC(=O)c3cccc(Cl)c3)n2)nnn1-c1ccccc1C(F)(F)F`: the max activation is -0.907%.

Regarding `CC(C)=CCc1c(O)c(CC=C(C)C)c2occ(-c3ccc(O)cc3)c(=O)c2c1O`, the max activation is 84.1% (active).

`O=C1c2ccccc2S(=O)(=O)N1Cc1c(F)cccc1Cl`: the max activation is -0.264%.

Consider `O=S(O)CNc1ccc(S(=O)(=O)c2ccc(NCS(=O)O)cc2)cc1`, for which the max activation is -10.5%.

Regarding `CCOCCc1nn2c(=O)cc(COC(=O)CNC(=O)c3ccc(C(C)(C)C)cc3)nc2s1`, the max activation is 6.28%.

`CC(CCc1ccc(O)cc1)NCc1ccc(Cl)cc1Cl` (stereo unspecified): the max activation was 91.1% (active).

In the case of `COc1ccc(-c2nc3n(c2Br)CCC3)cc1`, the max activation was 8%.

As for `COC(=O)c1ccc(NC(=O)CCc2c(C)nc3c(c(C)nn3-c3ccc(C)cc3)c2C)cc1`, the max activation is 4.91%.

With `Cc1nn(-c2ccc(N3CCCCC3)nn2)c(C)c1CCC(=O)NCc1ccccc1F`, the max activation is 13.4%.

Turning to `CCC(=O)Nc1ccc2c(c1)nc(CCN1CCN(c3ccccn3)CC1)n2C`, the max activation is 38.1% (active).

For the compound `CC1CCCN(c2csc3ccc(F)cc3c2=O)C1` (stereo unspecified), the max activation was 5.02%.

For the compound `COc1ccc(-c2nc3c(s2)CCc2onc(-c4ccc(OC)cc4)c2-3)cc1`, the max activation is 5.32%.

As for `CCC(=O)N1CCc2cc(S(=O)(=O)NC(Cc3ccccc3)C(=O)NCc3ccc(C)cc3)ccc21` (stereo unspecified), the max activation is 3.11%.
